RE007 growth inh = less growth of the S. pombe RE007 Vpr strain; S. pombe RE007 Vpr strain, BacTiter-Glo ATP luminescence, 24 h; Potency, µM (titrated, usually from 92.2 µM), without a hit: at the highest dose activity change, negative = less growth, actives largely listed as inhibitors; 360,000 compounds, 0.21% hits; AID 651644; active = well fitted falling curve with a large enough effect; inconclusive = small, poorly fitted or top-dose-only effect; inactive = no such curve, though single readings can be large or run the other way; also: nearly all actives have a fitted effect of over 50% in size
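Fission yeast RE007 carrying one integrated HIV-1 vpr copy, seeded at OD 0.01 in PMG+AL medium with 23 nL pinned compound. Grown 24 h at 30 degrees; viability read by BacTiter-Glo luminescence after 5 min.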
AmpC inh no detg = AmpC beta-lactamase inhibition without detergent; P00811; AmpC nitrocefin hydrolysis, absorbance 480 nm, 0.0001% Triton; Potency, µM (titrated, usually from 57.1 µM), for inactives: top-dose activity change, negative = inhibition, most hits filed as inhibitors; 330,000 compounds, 0.52% hits;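 also: plate controls were no compound for no effect and no enzyme for full effect; nearly all actives have a fitted effect of over 20% in size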
Target sequence (P00811 whole entry, looked up): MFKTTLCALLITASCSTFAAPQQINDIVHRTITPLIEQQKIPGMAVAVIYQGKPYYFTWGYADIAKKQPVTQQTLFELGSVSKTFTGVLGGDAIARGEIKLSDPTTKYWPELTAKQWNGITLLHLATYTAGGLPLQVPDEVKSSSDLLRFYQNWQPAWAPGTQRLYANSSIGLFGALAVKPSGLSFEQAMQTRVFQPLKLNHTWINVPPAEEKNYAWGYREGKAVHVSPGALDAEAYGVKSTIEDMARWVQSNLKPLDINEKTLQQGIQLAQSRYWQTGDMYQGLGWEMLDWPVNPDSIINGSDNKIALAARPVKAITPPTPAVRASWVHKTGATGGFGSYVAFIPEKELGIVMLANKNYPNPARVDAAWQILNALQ
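AmpC (5.3 nM in the dispensed reagent) in 20 mM phosphate pH 7.0 with 0.01% (detergent screen) or 0.0001% Triton X-100 was preincubated with compounds for 15 min at room temperature. Nitrocefin was then added from an 800 uM solution, and hydrolysis was followed at 480 nm.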
Sm TGR inh = inhibitors of Schistosoma mansoni thioredoxin glutathione reductase; Q962Y6; Potency, µM (titrated, usually from 114 µM), for the others: at the highest dose activity change, negative = inhibition, usual class: inhibitors; AID 485364; purified TGR, DTNB reduction, TNB absorbance 405 nm; 360,000 compounds, 3% hits; also: nearly all actives have a fitted effect of over 60% in size
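TGR 20 nM + NADPH 100 uM (dispensed conc.), cpd preinc 15 min RT; start with NADPH (500 uM addition) then DTNB (15 mM addition). Kinetic TNB absorbance, 405 nm filter. Four-parameter Hill fit across titration.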
AmpC inh detg = blocks E. coli AmpC beta-lactamase in detergent assay; AID 485294; 370,000 compounds, 0.041% hits; AmpC hydrolysis of nitrocefin, absorbance 480 nm, 0.01% Triton; P00811; Potency, µM (highest dose often 114 µM), without a hit: top-dose activity change, negative = inhibition, hits mostly inhibitors;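 also: 0% = no-compound wells and -100% = no-enzyme wells; nearly all actives have a fitted effect of over 25% in size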
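AmpC (5.3 nM in the dispensed reagent) in 20 mM phosphate pH 7.0 with 0.01% (detergent screen) or 0.0001% Triton X-100 was preincubated with compounds for 15 min at room temperature. Nitrocefin was then added from an 800 uM solution, and hydrolysis was followed at 480 nm.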
AMA1-RON2 inh = inhibitors of Plasmodium falciparum AMA1-RON2 interaction. AlphaScreen AMA1-biotinylated RON2 peptide binding. Potency, µM (series often up to 58.2 µM), without a hit: at the top dose activity change, negative = inhibition, hits mostly inhibitors. 360,000 compounds, 0.2% hits. AID 720542;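 also: 0% = vehicle wells and -100% = peptide control; nearly all actives have a fitted effect of over 45% in size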
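AMA1 (3D7) with his tag at 25 nM final met compounds first, then biotinylated RON2 peptide at 25 nM; detection used donor plus acceptor beads, 10 µg/mL apiece, read by AlphaScreen after 30 min at room temperature.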
Active calls of the source: *; u = inconclusive; x = no result given. Most compounds without a hit are left out; they make up all but 3.2% or so of the library. Unless noted, calls follow the shape of the dose curve; as a rule, active = well fitted curve in the direction sought with a large enough effect; inconclusive = small, poorly fitted or top-dose-only effect, or another doubt; inactive = no such curve, though single readings can be large; an effect the other way counts as inactive or inconclusive. Unless noted, % is scaled to controls: 0 for no effect and ±100 for the full control effect; potency is read from the fitted curve at half-maximal effect.

SMILES | RE007 growth inh | AmpC inh no detg | Sm TGR inh | AmpC inh detg | AMA1-RON2 inh
Cc1cc(=O)oc2cc(OCc3ccc(C(=O)OCC(=O)Nc4ccccc4OC(F)F)cc3)ccc12 | -16% | 22µM* | 4% | -3% | u
C/C(Cl)=C/CC1(CN2CCCC2=O)C(=O)NC(=O)NC1=O | -5% | 3% | -10% | 28µM* | 14%
CN(C(=O)/C=C/c1ccco1)c1ccccc1C(=O)O | 0% | -14% | 3.5µM* | 1% | 8%
CCN1/C(=C/C(C)=C/c2sc3ccccc3[n+]2CC)Sc2ccccc21 | 7.1µM* | 14% | -24% | 1% | 28µM*
Cc1ccc(Cl)c(NC(=O)COC(=O)c2ccccc2C(=O)c2ccc(Cl)c([N+](=O)[O-])c2)c1Cl | 1% | 20µM* | -10% | 1% | 0%
CC(=O)N(C1=C(Cl)C(=O)c2ccccc2C1=O)C1CCCCC1 | 6.3µM* | -8% | 0.11µM* | -5% | -20%
Cc1ccc(SCC(=O)OCC(=O)N2CCN(C(=O)c3ccco3)CC2)c(C)c1 | 5% | 66% | 45µM* | -18% | -10%
O=C1CC(SCc2nc3ccccc3[nH]2)C(=O)N1c1ccc(F)cc1 (stereo not given) | u | -18% | 45µM* | 3% | 80%
COc1ccc(C2C(O)C(c3c[nH]c4ccccc34)=NN2C(=O)CCl)cc1 (stereo not given) | 3% | -13% | 8.9µM* | -1% | -8%
CCCc1ccc(S(=O)(=O)N2CCC(c3nnc(-c4cccc(C)c4)o3)CC2)cc1 | x | x | -1% | 1% | x
N=C(N)c1ccc(N=Nc2c(O)ccc3c2[nH]c2ccccc23)cc1 | -17% | x | x | x | 25µM*
O=C(CSc1nc(-c2ccccc2)nc2c1CCCC2)c1ccc(F)cc1 | x | x | 9% | 8% | x
N#Cc1c[nH]n2c(NC3CCCCC3)c(-c3ccccc3F)nc12 | x | x | -7% | -2% | x
COc1cccc(-c2nc(CS(=O)(=O)CC(=O)NCCCOC(C)C)c(C)o2)c1 | 6% | 83% | u | u | -5%
CC1(C)CC(CCNS(=O)(=O)c2ccccc2)(c2ccccc2)CCO1 (stereo not given) | -7% | 30% | -16% | -1% | 0%
CCCCC(=O)OC1CCC2C3CCc4cc(O)ccc4C3CCC12C (stereo not given) | -16% | x | x | x | 5%
CCOC(=O)N1CCC(c2cc(=O)n3[nH]cc(C(=O)OC)c3n2)CC1 | -6% | 7.9µM* | -1% | u | 7%
O=C1C=C(N2CCN(C3=CC(=O)CCC3)CC2)CCC1 | 0% | -23% | 20µM* | u | 37%
CC(C)CCn1c(=O)c2cccnc2n(CC(=O)Nc2ccccc2F)c1=O | x | x | 2% | 16% | x
O=C(CSc1nc2ccccc2n1Cc1ccc(F)cc1)N1CCN(c2ccc(F)cc2)CC1 | x | x | 4% | 4% | x
Cc1nc(-c2ccc(NC(=O)c3ccccc3)cc2)cs1 | 45µM* | 23% | -10% | 0% | 0%
Cc1ccc(-c2cc(-c3ccc(Cl)cc3)c(C#N)c(N)n2)o1 | -20% | -49% | 3.5µM* | -1% | 30%
COc1ccc(NC2CC(=O)N(c3cccc([N+](=O)[O-])c3)C2=O)cc1 (stereo not given) | -23% | -30% | 56µM* | -3% | -7%
COc1cc(CN2CCN(C(=O)CC(C)C)CC2)cc(OC)c1OC | 7% | 10% | 8% | 2% | u
COc1cccc(NC(=O)c2oc3ccccc3c2NC(=O)c2ccc(F)c(F)c2)c1 | x | x | -2% | 19% | x
O=C(Cn1cc(S(=O)(=O)Cc2cccc(Cl)c2)c2ccccc21)Nc1ccccc1C(F)(F)F | x | x | 0% | 10% | x
CCN1CCN(C(c2ccccc2)c2sc3nc(-c4ccco4)nn3c2O)CC1 (stereo not given) | x | x | 5% | -1% | x
O=C(CSc1nc(=O)n(Cc2ccncc2)c2c1CCC2)Nc1ccc(F)cc1F | x | x | 3% | 6% | x
